High-throughput results: PubChem BioAssay, National Center for Advancing Translational Sciences (NCATS)
BAZ2B block = blocks human BAZ2B | actives 4.4% (n = 360,000) | AID 504333 | AlphaScreen BAZ2B-H3K14Ac peptide displacement | Potency, µM (titrated, usually from 114 µM), actives largely listed as inhibitors | Q9UIF8; also: nearly all actives have a fitted effect of over 60% in size
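In this displacement format the biotinylated H3(5-23) peptide acetylated at Lys14 serves as ligand at 50 nM, with BAZ2B at 50 nM in PBS pH 7.4 containing 0.01% Tween-20. Donor and acceptor beads are 10 ug/mL final.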
G9a block = inhibitors of human histone lysine methyltransferase G9a | Q96KQ7 | G9a H3K9 monomethylation, AlphaScreen, 2 h | Potency, µM (highest dose often 102 µM), actives largely listed as inhibitors | actives 8.8% (n = 350,000); also: nearly all actives have a fitted effect of over 75% in size
Target sequence (Q96KQ7 913-1193 limits assumed): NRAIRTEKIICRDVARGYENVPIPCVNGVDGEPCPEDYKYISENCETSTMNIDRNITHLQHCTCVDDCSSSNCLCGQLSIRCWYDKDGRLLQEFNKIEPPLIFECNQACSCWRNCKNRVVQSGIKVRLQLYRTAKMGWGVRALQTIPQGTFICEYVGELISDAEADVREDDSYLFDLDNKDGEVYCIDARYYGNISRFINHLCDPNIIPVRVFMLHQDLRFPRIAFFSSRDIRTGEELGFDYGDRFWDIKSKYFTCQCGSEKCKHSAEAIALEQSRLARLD
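Readings reflect AlphaScreen signal from monomethyl-H3K9 antibody detection. HMT at 20 nM; substrate b-H3K9 500 nM; cofactor SAM 20 uM; 2 h RT reaction; compounds tested as titrations in qHTS with 15 min preincubation.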
PLK1 PBD block = inhibitors of human PLK1 polo-box domain binding; P53350; Plk1 PBD binding of FITC phosphopeptide, fluorescence polarization; Potency, µM, most hits filed as inhibitors; actives 2.8% (n = 360,000); also: series mostly up to about 57 µM; nearly all actives have a fitted effect of over 65% in size
Sfp PPTase inh = inhibitors of Bacillus subtilis Sfp phosphopantetheinyl transferase; actives 3.5% (n = 310,000); Biochemical Sfp PPTase activity, qHTS; Potency, µM, most hits filed as inhibitors;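 also: the enzyme is Sfp with the accession as filed and its product quenches rhodamine fluorescence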
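Buffer: 50 mM Hepes-Na pH 7.6, 10 mM MgCl2, 0.01% Nonidet P-40, 0.01% BSA. Enzyme 15 nM, pre-exposed to compound 15 min; substrates then added and fluorescence change tracked over 30 min.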
HP1b binding inh = HP1-beta chromodomain-methylated histone interaction inhibition. P83916. AlphaScreen HP1-beta / biotin-H3K9me3 peptide binding. Potency, µM (titrated, usually from 114 µM), hits mostly inhibitors. actives 0.56% (n = 390,000). AID 540317; also: nearly all actives have a fitted effect of over 70% in size
Target sequence (P83916 whole entry, looked up): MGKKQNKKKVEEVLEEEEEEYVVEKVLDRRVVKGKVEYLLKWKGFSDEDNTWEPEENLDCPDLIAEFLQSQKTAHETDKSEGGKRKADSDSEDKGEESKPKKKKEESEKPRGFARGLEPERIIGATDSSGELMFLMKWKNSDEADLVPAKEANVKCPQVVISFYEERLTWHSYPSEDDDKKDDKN
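Compound inhibition of the preformed complex between 50 nM HP1-beta and 50 nM biotinylated H3K9me3 peptide was read by AlphaScreen. Buffer was PBS pH 7.4 with 0.01% Tween-20. Incubations ran 30 min at room temperature, with 10 ug/mL donor/acceptor beads.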
JMJD2A Tudor inh = blocks the human JMJD2A Tudor domain. O75164. Potency, µM (doses to about 114 µM), hits mostly inhibitors. actives 4.4% (n = 390,000). AID 504339. AlphaScreen JMJD2A-Tudor / H3K4me3 peptide binding; also: nearly all actives have a fitted effect of over 50% in size
Numbers stand for hits; i = inactive; ? = inconclusive; nt = not tested or not shown; [ ] = dose if it differs, or a comment. In the library only some 12% were active in any assay of this set; here they are far more common. Calls follow the shape of the dose curve; as a rule, active = well fitted curve in the direction sought with a large enough effect; inconclusive = small, poorly fitted or top-dose-only effect, or another doubt; inactive = no such curve, though single readings can be large; an effect the other way counts as inactive or inconclusive.

SMILES	BAZ2B block	G9a block	PLK1 PBD block	Sfp PPTase inh	HP1b binding inh	JMJD2A Tudor inh
COc1ccc(C(=O)C(CCCCC(CN(C)C)C(=O)c2ccc(OC)cc2)CN(C)C)cc1 (stereo unspecified)	i	?	i	i	i	i
C#Cc1ccc(CN2CCC(Oc3cc(C(=O)NC4CC4)ccc3OC)CC2)cc1	i	i[12.7 µM]	i	i	i	i
O=C(COC(=O)CCCN=C1NS(=O)(=O)c2ccccc21)NC(=O)NC1CCCC1	i	i	i	i	i	i
CC(C)c1ccc(/C=N/n2c(COc3ccccc3)n[nH]c2=S)cc1	?	50.1µM	23.8µM	i	39.8µM	35.5µM
Cc1ccccc1-n1ncc2c1CC(C)(C)CC2NC(=O)c1cn[nH]c1C (stereo unspecified)	i	i	30µM	i	i	?
Cc1c(C(=O)N2CCN(c3ccc(F)cc3)CC2)sc2nc3n(c(=O)c12)CCC3	i	i	21.2µM	i	i	?
CCC(C)c1ccc(OCCn2ccnc2)cc1 (stereo unspecified)	50µM	?	i	i	i	20µM
COc1ccc(/C(O)=C2/C(=O)C(=O)N(CCN(C)C)C2c2ccc(OC)c(OC)c2)c(C)c1 (stereo unspecified)	i	40µM	i	i	i	i
CCCN1CNc2c(c(=O)[nH]c(=S)n2CCc2ccsc2)C1	nt	nt	nt	nt	i	i
NC(N)=N/N=C(\N=Nc1ccccc1)c1ccc(Cl)cc1	nt	nt	i	nt	?	22.4µM
Cc1cc(/C=C2/NC(=O)NC2=O)c(C)n1-c1ccc(C#N)cc1	?	?	19µM	i	i	i[11.4 µM]
COc1cc(OC)cc(-c2nc(-c3ccccc3OC)no2)c1	i	i	26.7µM	i	i	?
CN(C)c1ccc(NC(=O)COC(=O)c2cc(Cl)ccc2[N+](=O)[O-])cc1	35.5µM	6.31µM	i	i	50.1µM	25.1µM
CCOc1ccc(NC(=O)Cn2c(=O)c(CNc3ccc(CC)cc3)cc3cc4c(cc32)OCO4)cc1	i	i	nt	nt	i	i
O=C1C(=O)N(Cc2cccnc2)C(c2ccccn2)/C1=C(/O)c1ccc(F)cc1 (stereo unspecified)	?	?	i	89µM	i	?
O=C(COC(=O)c1ccc([N+](=O)[O-])o1)Nc1ncc(Cl)cc1Cl	nt	nt	i	nt	i	i
Cc1ccc(Nc2c(-c3cccnc3)nc3ccc(Cl)cn23)cc1	i	i	nt	nt	i	i
C#CCOCCOCCOCCNc1nc(N2CCN(C(=O)[C@H](C(C)C)n3cc(CCO)nn3)CC2)nc(N2CCN(C(=O)[C@H](Cc3ccc(O)cc3)n3cc(CCO)nn3)CC2)n1	nt	nt	i	nt	i	i
FC(F)(F)C1=Nc2cccc3cccc(c23)N1	?	i[0.501 µM]	7.5µM	nt	i	?
Oc1c(C(c2ccccc2F)N2CCCCC2)sc2nc(-c3ccco3)nn12 (stereo unspecified)	i	i	nt	nt	i	i
CCc1ccc(NC(=O)CCn2cnc3ccccc3c2=O)cc1	i	i	nt	nt	i	79µM
CC1CCC/C(=N\NS(=O)(=O)c2ccccc2)C1 (stereo unspecified)	i	32µM	?	i	i	i[11.4 µM]
COc1cc(C(=S)N2CCC(C)CC2)ccc1O	i	7.9µM	24µM	45µM	i	i
COc1ccc(OCC(CO)N2CCN(c3ccccc3)CC2)cc1 (stereo unspecified)	nt	nt	i	nt	i	i
Cc1cc(Cl)c(OCCOCCN2CCN(C)CC2)c(Br)c1	50.1µM	?	i	?	?	7.94µM
SMILES	BAZ2B block	G9a block	PLK1 PBD block	Sfp PPTase inh	HP1b binding inh	JMJD2A Tudor inh
COC(=O)c1c(-c2ccc(OC)cc2)oc2ccc(-c3ccc(OC)nc3)cc12	i	i	i	i	i	i
O=[N+]([O-])c1ccc(Cl)c(/C=N/N2CCN(Cc3ccc(Cl)cc3)CC2)c1	22.4µM	10µM	i	i	i	i
COc1cccc(COCCN2CCN(S(=O)(=O)c3ccccc3)CCC2=O)c1	nt	nt	nt	i	i	i
Cc1ccc(C)c(Cn2c3ccccc3c3cnn(CC(=O)NCCC4=CCCCC4)c(=O)c32)c1	i	i	nt	nt	i	i
O=C(Nc1ccc(N2CCOCC2)cc1)c1ccccc1SCC(=O)N1CCCC1	i	7.08µM	i	i	i	i
Cc1ccnc(NS(=O)(=O)c2ccc(NC(=O)Cc3cccs3)cc2)n1	50µM	i[12.7 µM]	?	i	i	32µM
Cn1cc(CN2CCN(c3ncccn3)CC2)c(-c2cccc(Cl)c2)n1	i	i	i	i	i	i
NC(CCC(=O)NCS(=O)(=O)O)C(=O)O (stereo unspecified)	nt	i[12.7 µM]	nt	50µM	nt	nt
Cc1onc(-c2ccccc2)c1C(=O)OCCOc1ccccc1F	i	i	27µM	i	i	i
Cc1ncc(S(=O)(=O)c2ccccc2)c(-c2ccc(Cl)cc2Cl)n1	i	i	i	i	i	i
Cc1cccc(C)c1NC(=O)C1(C)CSCC(=O)N1C1CCN(Cc2ccccc2)CC1 (stereo unspecified)	nt	nt	i	nt	nt	nt
